# Data as given in PubChem BioAssay AID1159580 (chemical genetic matrix, 2015).
# Among all 5,500 compounds or so, about 2,000 (36%) were called active. Another 18% or so got no clear call; they are omitted. Some of the results follow. Unmarked numbers belong to inactive results. Cut-off read from the data, not from the text of the source: active = normalized growth mostly below about 0.91 (no sharp cut-off); inconclusive = no clear call, values can overlap the other calls; inactive = mostly above about 0.92.
# Assay: chemical genetic growth profiling, strain panel (AID 1159580);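 note: tested at 20 µM; growth read once vehicle control cultures reached saturation at 30 °C; 1 = growth at the plate median or of vehicle wells; lower values mean less growth of the strain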
# Settings: S. cerevisiae deletion strains, growth OD
# [1] = locus YAL013W, strain DEP1, active compounds read low
# [2] = locus YBR229C, strain ROT2, active compounds read low
# [3] = locus YCL061C, strain MRC1, active compounds read low
# [4] = locus YDL101C, strain DUN1, active compounds read low
# [5] = locus YDR150W, strain NUM1, active compounds read low
# [6] = locus YEL061C, strain CIN8, active compounds read low
# [7] = locus YGR078C, strain PAC10, active compounds read low
# [8] = locus YGR229C, strain SMI1, active compounds read low
# [9] = locus YHR030C, strain SLT2, active compounds read low
# [10] = locus YHR087W, strain rtc3, active compounds read low
# [11] = locus YJL187C, strain SWE1, active compounds read low
# [12] = locus YJR043C, strain POL32, active compounds read low
# [13] = locus YJR075W, strain HOC1, active compounds read low
# [14] = locus YKL190W, strain CNB1, active compounds read low
# [15] = locus YLR039C, strain RIC1, active compounds read low
# [16] = locus YLR058C, strain SHM2 (second series), active compounds read low
# [17] = locus YLR085C, strain ARP6, active compounds read low
# [18] = locus YLR262C, strain YPT6, active compounds read low
# [19] = locus YML094W, strain GIM5, active compounds read low
# [20] = locus YMR219W, strain ESC1, active compounds read low
# [21] = locus YMR263W, strain SAP30, active compounds read low
# [22] = locus YMR307W, strain GAS1, active compounds read low
# [23] = locus YNL153C, strain GIM3, active compounds read low
# [24] = locus YNL298W, strain CLA4 (second series), active compounds read low
# [25] = locus YNL322C, strain KRE1, active compounds read low
# [26] = locus YNR030W, strain Alg12, active compounds read low
# [27] = locus YOL006C, strain TOP1, active compounds read low
# [28] = locus YPL055C, strain LGE1, active compounds read low
# [29] = locus YPL241C, strain CIN2, active compounds read low
# [30] = locus YPR135W, strain CTF4, active compounds read low
smiles,measurement,setting,value
Cc1cscc1S(=O)(=O)c1ccc(Cl)cc1,normalized growth,[1],0.991
same,normalized growth,[2],0.969
same,normalized growth,[3],0.97
same,normalized growth,[4],0.966
same,normalized growth,[5],0.929
same,normalized growth,[6],0.98
same,normalized growth,[7],0.958
same,normalized growth,[8],0.981
same,normalized growth,[9],0.821
same,normalized growth,[10],0.974
same,normalized growth,[11],1
same,normalized growth,[12],0.958
same,normalized growth,[13],0.922
same,normalized growth,[14],0.991
same,normalized growth,[15],0.819
same,normalized growth,[16],0.975
same,normalized growth,[17],0.967
same,normalized growth,[18],0.833
same,normalized growth,[19],0.969
same,normalized growth,[20],0.978
same,normalized growth,[21],0.953
same,normalized growth,[22],0.855
same,normalized growth,"locus YNL128W, strain TEP1, active compounds read low",0.994
same,normalized growth,[23],0.945
same,normalized growth,[24],0.961
same,normalized growth,[25],0.975
same,normalized growth,[26],0.95
same,normalized growth,[27],0.904
same,normalized growth,[28],0.898
same,normalized growth,[29],0.953
same,normalized growth,[30],0.765
Cc1c(S(=O)(=O)c2ccc(Cl)cc2)csc1C(=O)Nc1ccc(N2CCOCC2)c(Cl)c1,normalized growth,[1],0.992
same,normalized growth,[2],1.03
same,normalized growth,[3],1.05
same,normalized growth,[4],1.06
same,normalized growth,[5],1.05
same,normalized growth,[6],1.03
same,normalized growth,[7],1.07
same,normalized growth,[9],1.06
same,normalized growth,[10],0.999
same,normalized growth,[11],1.03
same,normalized growth,[12],1.03
same,normalized growth,[13],1.15 [resistant] (active)
same,normalized growth,[14],0.982
same,normalized growth,[15],0.992
same,normalized growth,[16],0.989
same,normalized growth,[17],0.947
same,normalized growth,[18],1.12
same,normalized growth,[19],0.988
same,normalized growth,[20],1
same,normalized growth,[21],1.03
same,normalized growth,[22],1.03
same,normalized growth,[23],1.06
same,normalized growth,[24],0.999
same,normalized growth,[25],0.991
same,normalized growth,[26],0.995
same,normalized growth,[27],1.03
same,normalized growth,[28],1.05
same,normalized growth,[29],0.984
same,normalized growth,[30],1.13
Cc1c(S(=O)(=O)c2ccc(Cl)cc2)csc1S(=O)(=O)N/N=C\c1c(Cl)cccc1Cl,normalized growth,[1],1
same,normalized growth,[2],1.01
same,normalized growth,[4],1.02
same,normalized growth,"locus YDL134C, strain PPH21, active compounds read low",0.996
same,normalized growth,[5],0.948
same,normalized growth,[6],0.991
same,normalized growth,[7],1.01
same,normalized growth,[8],1
same,normalized growth,[9],1.02
same,normalized growth,[10],0.998
same,normalized growth,[12],1.01
same,normalized growth,[13],1.03
same,normalized growth,[14],1
same,normalized growth,[15],1
same,normalized growth,[16],1.01
same,normalized growth,[17],1.04
same,normalized growth,[18],1
same,normalized growth,[19],0.988
same,normalized growth,[20],1.01
same,normalized growth,[21],0.984
same,normalized growth,[22],1.04
same,normalized growth,[23],1
same,normalized growth,[24],1.03
same,normalized growth,[25],1
same,normalized growth,[26],1.01
same,normalized growth,[27],1.03
same,normalized growth,[28],0.886
same,normalized growth,[29],0.993
same,normalized growth,[30],1
Cc1c(S(=O)(=O)c2ccc(Cl)cc2)csc1C(=O)NNc1cccc(Cl)c1,normalized growth,"locus YAR019C, strain CDC15, active compounds read low",0.964
same,normalized growth,"locus YBL105C, strain PKC1, active compounds read low",0.958
same,normalized growth,"locus YBR135W, strain CKS1, active compounds read low",0.96
same,normalized growth,"locus YBR136W, strain MEC1, active compounds read low",0.962
same,normalized growth,"locus YBR160W, strain CDC28, active compounds read low",0.957
same,normalized growth,"locus YDL017W, strain CDC7, active compounds read low",0.967
same,normalized growth,"locus YDL028C, strain MPS1, active compounds read low",0.97
same,normalized growth,[4],0.978
same,normalized growth,"locus YDL108W, strain KIN28, active compounds read low",0.973
same,normalized growth,"locus YDL132W, strain cdc53, active compounds read low",0.954
same,normalized growth,"locus YDL214C, strain PRR2, active compounds read low",0.826
same,normalized growth,"locus YDR052C, strain DBF4, active compounds read low",0.953
same,normalized growth,"locus YDR054C, strain cdc34, active compounds read low",0.947
same,normalized growth,"locus YDR226W, strain ADK1, active compounds read low",0.959
same,normalized growth,"locus YDR477W, strain SNF1, active compounds read low",0.769
same,normalized growth,"locus YER123W, strain YCK3, active compounds read low",0.574 (active)
same,normalized growth,"locus YER133W, strain GLC7, active compounds read low",0.864
same,normalized growth,"locus YFL009W, strain cdc4, active compounds read low",0.962
same,normalized growth,"locus YFL029C, strain CAK1, active compounds read low",0.959
same,normalized growth,"locus YFR003C, strain YPI1, active compounds read low",0.967
same,normalized growth,"locus YFR019W, strain FAB1, active compounds read low",0.653 (active)
same,normalized growth,"locus YFR028C, strain CDC14, active compounds read low",0.948
same,normalized growth,"locus YGR040W, strain KSS1, active compounds read low",0.811
same,normalized growth,"locus YGR052W, strain FMP48, active compounds read low",0.71
same,normalized growth,"locus YGR092W, strain DBF2, active compounds read low",0.783
same,normalized growth,[9],0.884
same,normalized growth,"locus YHR079C, strain IRE1, active compounds read low",1.01
same,normalized growth,"locus YHR082C, strain KSP1, active compounds read low",0.958
same,normalized growth,"locus YHR205W, strain SCH9, active compounds read low",0.907
same,normalized growth,"locus YIL147C, strain SLN1, active compounds read low",0.972
same,normalized growth,"locus YJL095W, strain BCK1, active compounds read low",0.679
same,normalized growth,"locus YJL128C, strain PBS2, active compounds read low",0.968
same,normalized growth,"locus YJL157C, strain FAR1, active compounds read low",0.886
same,normalized growth,"locus YJR016C, strain ILV3, active compounds read low",0.968
same,normalized growth,"locus YJR066W, strain TOR1 (second series), active compounds read low",0.684
same,normalized growth,"locus YJR066W, strain TOR1, active compounds read low",0.872
same,normalized growth,"locus YKL048C, strain ELM1, active compounds read low",0.947
same,normalized growth,"locus YKL067W, strain YNK1, active compounds read low",0.879
same,normalized growth,"locus YKL101W, strain HSL1, active compounds read low",0.948
same,normalized growth,"locus YKL193C, strain SDS22, active compounds read low",0.963
same,normalized growth,"locus YKL203C, strain TOR2, active compounds read low",0.954
same,normalized growth,"locus YLR113W, strain HOG1, active compounds read low",0.675 (active)
same,normalized growth,"locus YLR133W, strain CKI1, active compounds read low",0.81
same,normalized growth,"locus YLR403W, strain SFP1, active compounds read low",0.877
same,normalized growth,"locus YML070W, strain DAK1, active compounds read low",0.823
same,normalized growth,"locus YMR001C, strain CDC5, active compounds read low",0.961
same,normalized growth,"locus YMR205C, strain PFK2 (second series), active compounds read low",0.91
same,normalized growth,"locus YMR277W, strain FCP1, active compounds read low",0.96
same,normalized growth,"locus YNL006W, strain LST8, active compounds read low",0.963
same,normalized growth,"locus YNL020C, strain ARK1, active compounds read low",0.941
same,normalized growth,"locus YNL161W, strain CBK1, active compounds read low",0.955
same,normalized growth,"locus YNL183C, strain NPR1, active compounds read low",0.911
same,normalized growth,"locus YNL207W, strain RIO2, active compounds read low",0.969
same,normalized growth,"locus YNL222W, strain SSU72, active compounds read low",0.961
same,normalized growth,"locus YNL307C, strain MCK1 (second series), active compounds read low",0.743
same,normalized growth,"locus YOL078W, strain AVO1, active compounds read low",0.965
same,normalized growth,"locus YOL136C, strain PFK27, active compounds read low",0.889
same,normalized growth,"locus YOR119C, strain RIO1, active compounds read low",0.905
same,normalized growth,"locus YOR231W, strain MKK1, active compounds read low",0.942
same,normalized growth,"locus YOR329C, strain SCD5, active compounds read low",0.969
same,normalized growth,"locus YPL031C, strain PHO85, active compounds read low",0.852
same,normalized growth,"locus YPL153C, strain RAD53, active compounds read low",0.857
same,normalized growth,"locus YPL204W, strain HRR25, active compounds read low",0.897
same,normalized growth,"locus YPL209C, strain IPL1, active compounds read low",0.955
same,normalized growth,"locus YPL256C, strain CLN2, active compounds read low",0.733 (active)
same,normalized growth,"locus YPR025C, strain CCL1, active compounds read low",0.962
same,normalized growth,"locus YPR106W, strain ISR1, active compounds read low",0.971
same,normalized growth,"locus YPR111W, strain DBF20, active compounds read low",0.952
same,normalized growth,"strain NNK1, active compounds read low",0.966
same,normalized growth,"strain TSCII, active compounds read low",0.957
